Most compounds without a hit are left out; they make up all but 2.2% or so of the library.
TDP43 rescue: qHTS of TDP-43 Inhibitors; TDP-43 expressing yeast growth rescue, BacTiter-Glo, 24 h; Potency, µM (doses to about 46.1 µM), most hits filed as activators; hit rate 1.8% among 410,000; AID 652104, 2013; also: nearly all actives have a fitted effect of over 50% in size
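Cell-based yeast growth screen: TDP-43 expression induced in galactose, inoculum OD600=0.02 after raffinose pregrowth to mid-log. Read-out BacTiter-Glo luminescence at 24 hr, 30 deg C; inhibition of toxicity seen as signal increase.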
FUS suppressor: qHTS for Suppressors of FUS Proteinopathy: Primary screen using FUS-linked yeast assay. S. cerevisiae FUS-expressing, growth rescue, OD600, 24 h. Potency, µM (top dose mostly 76.6 µM), usual class: activators. hit rate 0.24% among 390,000; also: nearly all actives have a fitted effect of over 55% in size
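Yeast FUS proteinopathy model; galactose-induced FUS (2%), starting OD 0.005. Cpds in dilution series, 24hr, 30C, 99% humidity. Abs 600 nm growth. Pos ctrl CP55940 (top 92uM final); neg ctrl DMSO.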
ERG Ets-DNA blk: qHTS for Small Molecule Inhibitors of the ERG Ets/DNA interaction; Transcriptional regulator ERG (Homo sapiens), P11308; fluorescence polarization, His-ERG Ets domain / labelled DNA; Potency, µM (doses to about 76.9 µM), most hits filed as inhibitors; hit rate 0.028% among 370,000; active = well fitted inhibition curve with a large enough effect in the polarisation, with a control signal flat; inconclusive = small, poorly fitted or top-dose-only effect, or effect the other way, or a change in a side signal; inactive = no such curve, though single readings can be large or run the other way; the % refers to the polarisation;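 also: polarization taken with two DNA probes labelled with fluorescein and Texas red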
Target sequence (P11308 whole entry, looked up, the tested form may be a part): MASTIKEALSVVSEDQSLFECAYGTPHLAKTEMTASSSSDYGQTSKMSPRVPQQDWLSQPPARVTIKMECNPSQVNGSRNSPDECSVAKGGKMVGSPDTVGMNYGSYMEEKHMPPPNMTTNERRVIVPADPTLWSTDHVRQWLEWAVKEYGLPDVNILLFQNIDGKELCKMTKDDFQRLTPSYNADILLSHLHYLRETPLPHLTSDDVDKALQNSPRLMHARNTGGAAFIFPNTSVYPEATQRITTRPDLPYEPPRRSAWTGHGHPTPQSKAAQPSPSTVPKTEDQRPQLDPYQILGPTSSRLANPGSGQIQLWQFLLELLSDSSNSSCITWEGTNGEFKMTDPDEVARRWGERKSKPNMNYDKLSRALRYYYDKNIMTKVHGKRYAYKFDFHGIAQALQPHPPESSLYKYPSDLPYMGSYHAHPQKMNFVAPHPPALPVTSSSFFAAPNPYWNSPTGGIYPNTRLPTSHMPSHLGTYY
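His-tagged ERG Ets domain (1 uM in the protein solution; 300mM KCl, 50mM Tris-HCl, 1mM EDTA, 1mM DTT, pH 7.5) received compound, then a probe mix of 5 nM fluorescein-DNA and 100nM Texas-615-DNA. Fluorescence polarization was read for both dyes.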
aSyn rescue: qHTS of alpha-syn Inhibitors; Potency, µM (titrated, usually from 46.1 µM), most hits filed as activators; Yeast expressing alpha-synuclein, growth rescue, BacTiter-Glo, 24 h; AID 652106, 2013; hit rate 0.14% among 370,000; also: nearly all actives have a fitted effect of over 65% in size
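Screening used galactose-induced yeast with toxic alpha-synuclein levels, exposed to compound for 24 hr at 30 deg C. Cell growth, read with BacTiter-Glo luminescence, gave the measured signal.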
Mito fusion act: qHTS Assay for Small Molecule Inhibitors of Mitochondrial Division or Activators of Mitochondrial Fusion. S. cerevisiae fusion-defective mutant growth rescue, CellTiterGlo 48 h. Potency, µM (titrated, usually from 46.1 µM), hits mostly activators. hit rate 0.23% among 320,000; also: nearly all actives have a fitted effect of over 45% in size
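Growth-rescue viability read-out: after 48 h at the non-permissive 37C in glycerol/ethanol YPEG, yeast mitochondrial fusion mutants are measured by CellTiterGlo luminescence; compounds (23 nl pinned per well) restoring growth score as division inhibitors or fusion activators.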
Abeta yeast res: qHTS for compounds that reverse cellular toxicity of Amyloid beta (A-beta) peptide in yeast: Primary Screen | yeast expressing A-beta42, growth rescue, OD600, 48 h; response scale: 0% DMSO, 100% iron-clioquinol control | Potency, µM (doses to about 46.1 µM), hits mostly activators | hit rate 0.063% among 410,000; also: nearly all actives have a fitted effect of over 55% in size
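Yeast A-beta toxicity model in growth medium with pinned compounds, 48 h at 30 C; growth read as absorbance at 600 nm. Normalized to FeCl3/clioquinol equimolar mix (positive) and DMSO (negative).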
Numbers stand for hits; - = inactive; ? = inconclusive; . = no result given; [ ] = remark or other dose. Unless noted, calls follow the shape of the dose curve; as a rule, active = well fitted curve in the direction sought with a large enough effect; inconclusive = small, poorly fitted or top-dose-only effect, or another doubt; inactive = no such curve, though single readings can be large; an effect the other way counts as inactive or inconclusive.

SMILES	TDP43 rescue	FUS suppressor	ERG Ets-DNA blk	aSyn rescue	Mito fusion act	Abeta yeast res
O=C1CC(c2ccc(Cl)c([N+](=O)[O-])c2)c2ccc3ccccc3c2N1 (configuration not stated)	-	-	-	-	12.6µM	-
O=C(CSc1nc(Nc2ccccc2)c2ccccc2n1)c1ccc(Cl)cc1	-	-	-	.	.	-
CCN(CC)c1nc(N)c2c(N)n(-c3ccccc3C)c(=S)c(C#N)c2c1C#N	-	28.2µM	-	-	?	-
CC(C)[C@H](NC(=O)c1ccc(Cl)cc1)C(=O)Nc1cccc(S(=O)(=O)N2CCOCC2)c1	-	-	.	-	.	-
CC1CCCC(NC(=O)c2cccc(S(=O)(=O)N3CCN(c4ccccc4)CC3)c2)C1C (configuration not stated)	-	-	-	-	-	-
CCCCNc1c(C(=O)OCC)c(C)nc2c1cnn2CC	-	-	-	-	23µM	-
O=c1c2c3c(sc2nc2n1CCCCC2)CCCC3	13µM	-	-	-	-	-
Cn1ccc2c(-c3ccc4c(c3)OCCO4)cc3c(c21)C1CCC3O1 (configuration not stated)	22µM	?	.	-	.	-
C=CCOC(=O)C(CO)NC(=O)CCCC(=O)O (configuration not stated)	.	-	.	.	.	.
Cc1csc(SCC(=O)Nc2nc(-c3ccccc3)cs2)n1	14µM	-	-	-	-	-
Clc1ccc(N2CCN(Cc3cc4ccccn4n3)CC2)cc1	.	.	.	-	23µM	.
Cc1ccnc(NC(=S)NC(=O)c2cccs2)c1	16µM	.	-	-	-	-
COc1ccc2c(c1)cc(CNc1ccc(OC)c(OC)c1)c(=O)n2CC(=O)Nc1ccc(F)cc1	-	-	-	-	.	-
Cc1ccc(OCC(=O)Nc2ccc(OCc3cc(=O)n4cccc(C)c4n3)cc2)cc1C	-	-	-	.	.	-
COc1nc(-c2ccccc2)nc(C)c1CC(=O)O	-	-	-	-	6.3µM	-
Nc1cc2c(cc1Cl)-c1ccc(Cl)cc1C2	25µM	-	-	-	.	-
CC(C)(C)c1ccc(C(=O)NCC(c2cccnc2)N2CCc3ccccc3C2)cc1 (configuration not stated)	22µM	-	-	.	.	-
O=S(=O)(Nc1cccc2cccnc12)c1cccs1	.	.	.	22µM	.	.
Cc1ccccc1C[C@H](C(=O)O)N1C(=O)c2ccc(C(=O)O)cc2C1=O	.	.	.	.	-	.
N#Cc1ccc(NC(=O)c2nc(-c3ccccc3)n(-c3ccccc3)n2)cc1	-	-	-	-	-	-
Cc1ccc(-c2nc3cccnc3s2)cc1NS(=O)(=O)c1ccc2c(c1)OCCO2	-	-	-	-	?	-
CCC(=O)N(CC)c1nc(-c2ccc(OC)cc2)cs1	5.01µM	-	-	-	-	-
CSc1nnc(NC(=O)c2nc(S(=O)(=O)Cc3ccccc3)ncc2Cl)s1	?	-	-	-	-	-
Cc1ccc(SCC(=O)NC(=O)c2ccccc2Br)c(C)c1	13µM	.	-	-	.	-
Cc1ccccc1Cn1c(=O)n(CC2CCC(C(=O)N3CCC(C)CC3)CC2)c(=O)c2sccc21 (configuration not stated)	-	?	-	.	.	-
SMILES	TDP43 rescue	FUS suppressor	ERG Ets-DNA blk	aSyn rescue	Mito fusion act	Abeta yeast res
Cc1cc(Cl)ccc1OC(C)C(=O)N1CCCN(C(=O)C(C)Oc2ccc(Cl)cc2C)CC1 (configuration not stated)	31.6µM	?	-	?	?	-
CCOc1cccc2sc(N(CCN(CC)CC)C(=O)c3ccco3)nc12	-	-	-	.	.	-
CCOC(=O)C1CCCN(C(=O)c2cc3c(=O)n(C)c4ccccc4c3s2)C1 (configuration not stated)	20µM	-	-	.	.	-
CCCCSc1nc(N)c(C#N)c(-c2cccs2)c1C#N	-	-	-	-	4µM	-
CCSc1nnc(SCC(=O)c2c(N)n(C)c(=O)n(C)c2=O)s1	-	-	-	-	-	-
COc1cc(OC)c(C(=O)C=Cc2ccc(OC)c(OC)c2)c(OC)c1	-	-	-	-	.	-
Cn1c(=O)c2nc(SCCO)n(C)c2n(C)c1=O	-	-	-	-	.	-
CC(Oc1ccc(Br)cc1)c1nc2c3ccccc3nc(=S)n2[nH]1 (configuration not stated)	-	35µM	-	-	-	?
CCCCCCNC(=O)c1c[nH]c2ccc(S(=O)(=O)N(C)c3ccc(C(C)C)cc3)cc2c1=O	-	-	-	.	.	-
Cc1ccc(C(C)C)c(OCC(=O)Nc2cccc(NC(=O)c3ccco3)c2)c1	20µM	-	-	.	.	-
Cc1ccc(Cl)cc1N1CCN(C(=O)c2nn(C)c3c2CS(=O)(=O)c2ccccc2-3)CC1	-	?	-	.	.	-
S=C1NC2(CCCC2)N=C1c1ccccc1	-	-	-	-	-	.
Cc1c(Cl)cccc1N1CCn2c1nc1c2c(=O)n(CC(=O)O)c(=O)n1C	-	-	-	.	.	-
COCc1cc(Sc2ccc(Br)cc2)nc(-c2ccccc2)n1	-	-	-	-	-	-
COC(=O)c1ccn(CSc2cc(Cl)ccc2Cl)n1	13µM	-	-	-	-	-
O=C(COC(=O)/C=C/c1ccc(Cl)c(Cl)c1)NC1CCCC1	10µM	-	-	-[1.84 µM]	-	-
O=[N+]([O-])c1ccc(/C=N/Nc2nc(-c3ccccc3)c3cc(Br)ccc3n2)o1	11µM	-	-	-	-	-
O=C(CN1C(=O)COc2ccc(S(=O)(=O)N3CCCC3)cc21)N1CCN(c2ccccc2F)CC1	-	-	-	-	.	-
O=C1C=Cc2cccc3ccc(O)c1c23	-	-	-	35µM	.	-
C=CCN1C(=O)/C(=C/c2ccc(OCC(=O)O)cc2)S/C1=N/c1nccs1	-	-	-	-	-	-
Cn1nc(C(=O)N2CCN(c3cccc(Cl)c3)CC2)c2c1-c1ccccc1S(=O)(=O)C2	22µM	?	-	-	11µM	-
CCOC(=O)C1CCCN(C(=S)Nc2ccc(Nc3ccccc3)cc2)C1 (configuration not stated)	22µM	?	-	?	-	?
Cc1nc(Oc2ccccc2)c2oc3ccccc3c2n1	?	-	-	-	-	-
CCOC(=O)C1=C(C)NC(=S)NC1c1cc(C)sc1C (configuration not stated)	-	-	-	-	-	.

Bioassay records deposited in PubChem BioAssay by National Center for Advancing Translational Sciences (NCATS).
